ERK EGF block: blocks ERK signaling stimulated by EGF; HEK293-V1b, EGF-stimulated phospho-ERK AlphaScreen; 130,000 compounds, 0.41% hits; Potency, µM (series often up to 11.5 µM), usual class: inhibitors; AID 1454; active means well fitted inhibition curve with a large enough effect; further: nearly all actives have a fitted effect of over 55% in size
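HEK293 cells stably expressing V1b receptor, serum-reduced (1% FBS) overnight, got compound for 30 min at 37C, then 25 nM EGF for 5 min. Lysate phospho-ERK read by AlphaScreen SureFire; AC50 from Hill fits.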
Large screens that a line does not name were inactive. The entries come from a sample that favours hits as a whole.

Cc1cccc2sc(NNC(=O)c3cc(-c4cccs4)nc4ccccc34)nc12	ERK EGF block 13µM
CC(=O)Oc1cc(-c2coc3cc(OC(C)=O)c(OC(C)=O)c(OC(C)=O)c3c2=O)cc(OC(C)=O)c1OC(C)=O	none
O=[N+]([O-])c1cnc(Sc2ccncn2)s1	ERK EGF block 14µM
S=C(NC1CCCC1)N1CCN(c2cccc(Cl)c2)CC1	none
CCCCC/C=C\C/C=C\CCCCCCCC(=O)NC(C)C(=O)O (configuration not stated)	none
Nc1nc(SCc2ccc([N+](=O)[O-])cc2)c2ncn([C@@H]3O[C@H](CO)[C@H](O)[C@H]3O)c2n1	none
Cc1cccc(CNc2ccnc(-c3ccoc3)n2)c1	none
Cc1c(Cl)c([N+](=O)[O-])nn1CCCC(=O)N(Cc1ccccc1)Cc1ccccc1	none
COc1cc2[nH]c(=S)nc(NCc3cccs3)c2cc1OC	none
COC(=O)[C@@]1(Cc2ccccc2-c2ccco2)C=C[C@H](C)[C@@H](c2ccccc2)N1C(=O)C(F)(F)F	none
CC(C)CC1NC(=O)C(CCCN)NC(=O)C(C(C)C)NC(=O)C2CCCN2C(=O)C(Cc2ccccc2)NC(=O)C(CC(C)C)NC(=O)C(CCCN)NC(=O)C(C(C)C)NC(=O)C2CCCN2C(=O)C(Cc2ccccc2)NC1=O (configuration not stated)	ERK EGF block 3.55µM
c1ccc2c(NCC3CCCO3)nc(N3CCCCC3)nc2c1 (configuration not stated)	none
C=C(C)C(O)/C=C/c1ccc(C(F)(F)F)cc1 (configuration not stated)	none
COc1ccc(CNc2ncnc3cc(Cl)ccc23)cc1OC	none
COc1ccc2nc3cccc(OC)c3nc2c1	none
CC#CCC1(C(=O)OC)C(=O)NC[C@H]1c1ccccc1 (some centres not stated)	none
COc1ccc(CCNc2c3ccccc3nc3ccccc23)cc1OC	none
CC(=O)N1CCC2(CC1)CCN(c1ccccn1)CC2	none
Cc1cc(=O)cc2oc3cc(N)c(-c4c(C)cc(O)cc4O)c(C)c3nc1-2	none
FC(F)(F)c1cc(NC(=S)Nc2ccc3cc4ccccc4cc3c2)cc(C(F)(F)F)c1	none
COC1(C)CC2C(CC1OC(=O)c1cc([N+](=O)[O-])cc([N+](=O)[O-])c1)C2(C)C (configuration not stated)	ERK EGF block 25µM
CCOC(=O)N1CCc2c(sc(NC(=O)CN3CCOCC3)c2C#N)C1	none
O=C(NCCCc1nc2ccccc2[nH]1)c1ccc(F)cc1	none
COC(=O)Cc1ccc(NC(=S)NCCO)cc1	none
CC(C)(C)OC(=O)NCCCC1=CC2=CC(=O)C(C)(OC(=O)c3cnc4ccccc4n3)C(=O)C2=CO1 (configuration not stated)	none
COc1ccccc1CNc1ncnc2cc(Cl)ccc12	none
OCc1cc([C@@H](O)CNCCCCCCOCCCCc2ccccc2)ccc1O	none
CCC/C=C(\CCC)C(NS(=O)(=O)CC12CCC(CC1=O)C2(C)C)c1ccc(C(=O)OC)cc1 (configuration not stated)	none
CCOc1cccc(C(=O)c2ccc(O)c(O)c2O)c1	none
Cc1nc(NC2CCCCC2)c2nc(-c3ccccc3)n(CCCN3CCOCC3)c2n1	none
CC(=O)Nc1ccc(C(=O)OCC(=O)/C(C#N)=C(\C)N)cc1	none
COc1ccc(/C=C/C2=C[C@]3(C)C[C@]2(C)[C@H](c2ccc(OC)cc2)CC3=O)cc1	none
S=c1ccss1	none
FC(F)(F)c1cc(CN2CCC3(CCNCC3)CC2)cc(C(F)(F)F)c1	none
CC1(C)CC[C@]2(C(=O)O)CC[C@]3(C)C(=CCC4[C@@]5(C)CC[C@H](O)C(C)(C)C5[C@H](O)C[C@]43C)C2C1 (some centres not stated)	none
CCCCCCCCCCCCC/C=C/[C@@H](O)[C@H](COP(=O)([O-])OCC[N+](C)(C)C)NC(=O)CCCCCCCCCCCCCCCCC	none
CC(Cc1ccccc1)C(=O)NCCc1c[nH]c2ccccc12 (configuration not stated)	none
CN(C(=O)c1ccccc1C(=O)OCC(=O)NC(=O)NC(C)(C)C)C1CCCCC1	none
COc1cc(C(=O)NS(=O)(=O)c2ccccc2C)ccc1Cc1cn(C)c2ccc(NC(=O)OC3CCCC3)cc12	ERK EGF block 28.2µM
O=C1c2ccccc2C(=O)c2c(Nc3ccc(CCO)cc3)ccc(O)c21	ERK EGF block 14.1µM
CNC(=O)[C@H](C)[C@H]1C[C@]1(C)[C@H](NC(=O)OCc1ccccc1)c1ccccc1	none
O=C(CSc1nc2ccccc2c(=O)n1-c1ccccc1)N1CCc2ccccc2C1	ERK EGF block 28µM
COc1cc2ncnc(NCCc3ccccc3)c2cc1OC	ERK EGF block 3.55µM
CC(C)c1ccccc1-n1c(SCC(=O)N2CCc3ccccc3C2)nc2ccccc2c1=O	none
COc1cc2ncnc(NCc3cccs3)c2cc1OC	ERK EGF block 2.51µM
CS(=O)(=O)n1nc(-c2ccc(Cl)cc2)nc1N	none
N#CCCCS(=O)(=O)c1ccccc1	none
COC(=O)NC(c1ccccc1)c1c[nH]c2ccc(OC)cc12 (configuration not stated)	none
COc1ccc(CCNc2ncnc3cc(OC)c(OC)cc23)cc1OC	ERK EGF block 28.2µM
COC(=O)[C@H]1[C@H]2CC3c4[nH]c5ccccc5c4CCN3C[C@@H]2CC[C@@H]1O (some centres not stated)	none
COc1ccc(C(=O)N2CCC3(CCCN(c4cccc(-c5ccccc5)c4)C3)CC2)cc1	none
COC(=O)Cc1ccc(NC(=S)NCCSc2ccc(Cl)cc2)cc1	ERK EGF block 28.2µM
O=S(=O)(c1cccc(NC(=S)N2CCN(c3cccc(Cl)c3)CC2)c1)C(F)F	ERK EGF block 25µM
C/C(N)=C(/C#N)C(=O)COC(=O)c1cccc(O)c1	ERK EGF block 28µM
CCCCC/C=C\C[C@@H](O)/C=C/C=C/C=C/[C@@H](O)CCCC(=O)O	none
Cc1ccc2c(Cl)cc(Cl)c(OCC(=O)N3CCCC3)c2n1	none
O=C(N/N=C\c1ccccc1O)c1ccccc1O	none
C=C1C[C@]23CC[C@H]4C(CO)(CO)C[C@@H](O)C[C@@]4(C)[C@@H]2CC[C@H]1C3	none
CC[C@H](C)[C@@H](NC(=O)O[C@@H]1C(=O)c2ccc(OC)cc2O[C@H]1c1ccc2c(c1)OCO2)C(=O)OC	none
COc1ccccc1/C=C/C(C)=O	none
CC(C)C1NC(=O)[C@H](CCCCN)NC(=O)[C@@H](Cc2c[nH]c3ccccc23)NC(=O)[C@H](Cc2ccc(O)cc2)NC(=O)[C@H](C)N(C)C(=O)[C@H](Cc2ccccc2)NC1=O (some centres not stated)	none
COc1ccccc1/C=N\Nc1ccccc1[N+](=O)[O-]	ERK EGF block 10µM
COc1cc(OC)c2c(c1)OC(c1ccccc1)CC2=O (configuration not stated)	none
CCOC(=O)c1csc(NC(=O)c2ccc(N3C(=O)CCC3=O)cc2)n1	none
NNC(=O)c1cc(-c2cccs2)nc2ccccc12	none
COc1ccc([C@@H](C)C(=O)c2ccc(O)cc2O)cc1	none
COc1ccc(/C=N\Nc2ccccc2[N+](=O)[O-])c(C(=O)O)c1OC	none
CCCn1c(=O)c2[nH]c(-c3ccccc3)nc2n(CCC)c1=O	none
CC(C)(C)NC[C@H](O)c1cc(O)cc(O)c1	none
CN(C)c1ccc(/C=C/c2cccc[n+]2[O-])cc1	none
C[C@@H](CNC1CCCCC1)OC(=O)c1ccccc1	none
CCCCCCCC/C=C\CCCCCCCC(=O)OC[C@@H](O)COP(=O)(O)O	none
Cc1cc(N/N=C/c2ccccc2O)nc(-c2ccccc2O)n1	none
Cc1cccc(CNc2ncnc3ccc(-c4ccccc4C#N)cc23)c1	none
CC1=NN(C(N)=S)C(=O)C1N=Nc1ccccc1 (configuration not stated)	none
CCN(Cc1ccccc1)c1ccc(N=Nc2nn(C)c(C)c2[N+](=O)[O-])cc1	ERK EGF block 20µM
COc1ccc(C2Oc3cc(OC)cc(OC)c3CC2O)cc1 (configuration not stated)	none
CCCCC/C=C\C/C=C\C[C@H](O)/C=C/C=C\CCCC(=O)O	none
CC(=O)Nc1ccc(Nc2ccc3c4c(cc(=O)n3C)-c3ccccc3C(=O)c24)cc1	none
CCOc1ccc(-c2cc(C(=O)NCC3CCCO3)c3ccccc3n2)cc1 (configuration not stated)	none

Source: PubChem BioAssay
